# Shown are actives, neighbours in structure and some others; about 3.5% of the full set was active somewhere.
# PPC-1+TRAIL kill – compounds killing PPC-1 cancer cells with TRAIL present (potentiator screen, no TRAIL-free arm); PPC-1 cells + TRAIL, ATPLite viability luminescence; cell killing (% activity), % at 4 µM or 5 µM; hit rate 0.41% among 220,000; AID 1443;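 active = cell killing above 50% in the first pass at 4 µM, then a duplicate retest at 5 µM averaging 50% or more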;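 note: plate controls were cells with TRAIL plus DMSO for no effect and medium-only wells lacking cells for full effect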
# TROY NFkB inh – inhibitors of TROY-dependent NF-kB signaling. Q293 LMP1-TROYcd NF-kB luciferase reporter, 4 h. inhibition, % at 10 µM. hit rate 0.98% among 360,000;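 active = compounds whose plate-normalised and pattern-corrected inhibition of the luciferase reporter signal at the single screening dose is 50% or more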
# TWEAK-Fn14 inh – inhibitors of TWEAK-Fn14 interaction signaling. TWEAK-stimulated Fn14 reporter cells, luciferase luminescence, 8 h. hit rate 2% among 360,000. inhibition, % at 10 µM; in the data active = inhibition above about 50%
# C8 TRAIL sens – caspase-8 TRAIL sensitization | hit rate 1% among 360,000 | inhibition (viability loss, TRAIL sensitization), % at 10 µM | NB7+C8 cells + TRAIL, ATPlite viability luminescence | AID 624354;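 active = compounds causing at least 50% loss of cell viability in the single-dose screen, relative to plate controls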
# HSP90 inh – HSP90 refolding inhibition in rabbit reticulocyte lysate | luciferase refolding luminescence, 3 h | inhibition, % at 5.6 µM | hit rate 0.91% among 290,000 | AID 1789;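 active = inhibition above the screen-wide mean plus 3 SD, computed separately per campaign, cut at about 16% in these data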;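 note: 0% = DMSO wells and 100% = 60 µM geldanamycin wells; inhibitors lower the luminescence because luciferase stays unfolded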
# Platelet DG rel – modulates dense granule release in human platelets; human platelet-rich plasma, SFLLRN dense granule ATP release, luminescence; inhibition, %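 (compounds screened at 7.5 µM in platelet-rich plasma)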; hit rate 0.22% among 300,000; AID 1663;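 active = mean replicate score, as percent of positive control, at or above 50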
# The depositor's hits bear a star; · = no result shown.
SMILES,PPC-1+TRAIL kill,TROY NFkB inh,TWEAK-Fn14 inh,C8 TRAIL sens,HSP90 inh,Platelet DG rel
Cc1ccc(C(=O)n2nc(-c3cccnc3)nc2N)cc1,6,64*,22,-7,3,4
COc1ccc(-c2nc(NC(=O)C3CC(=O)N(c4ccc5c(c4)OCCO5)C3)sc2C)cc1 (stereo not drawn),24,48,82*,-44,3,-3
O=C(Nc1ccccc1)NN(C(=O)CCl)c1ccccc1,·,-4,69*,97*,-2,1
CCOC(=O)c1sc(NC(=S)NC(=O)c2ccc(OC)cc2)nc1C,·,-1,-27,1,16*,-2
COc1ccc(Cl)cc1N(CC(=O)NCC(C)C)S(=O)(=O)c1ccc(C)c([N+](=O)[O-])c1,-12,-1,4,-6,1,-12
NC(=O)[C@H]1CC2(CC(c3cccc(NC(=O)COc4ccc(Cl)cc4)c3)=NO2)CN1C(=O)C(c1ccccc1)c1ccccc1 (stereo partly drawn),4,33,57*,23,·,14
O=S(=O)(Nc1nc2ccccc2nc1Cl)c1cccc(C(F)(F)F)c1,·,5,-8,6,2,4
CC1(C)CC(c2nc(-c3ccc([N+](=O)[O-])cc3)cs2)CCO1 (stereo not drawn),13,-21,6,-3,-3,1
N/C(CCS(=O)(=O)c1ccc(Cl)cc1)=N\OC(=O)c1ccc(Cl)cc1,2,1,-25,74*,-2,1
CC(=O)Nc1cc(Cl)c(N=Cc2ccc(O)cc2O)cc1Cl,-1,7,77*,-2,-1,-2
C=CC[C@@H](CC(=O)N(CCO)Cc1ccccc1)C(=O)N[C@H](COC(=O)[C@@H](CC=C)Cc1ccc(F)cc1)Cc1ccccc1,·,31,19,11,·,·
CCOC(=O)c1c(C)[nH]c(C(=O)NNC(=O)c2ccc(Br)cc2)c1C,·,55*,56*,14,·,·
CCOC(=O)c1sc(NC(=O)Nc2cccc(Cl)c2)cc1C,18,31,75*,55*,4,8
CC1CCC/C(=C(\C#N)c2nc(-c3cc4ccccc4oc3=O)cs2)C1 (stereo not drawn),10,66*,64*,19,7,11
O=C(/C=C/c1ccccc1)CC(O)(c1ccccc1)C(F)(F)F (stereo not drawn),0,64*,88*,9,7,-2
COc1ccc(C(=O)c2no[n+]([O-])c2C(=O)c2ccc(OC)cc2)cc1,19,-13,24,93*,5,2
COc1ccccc1OCC(=O)Nc1ccc(S(=O)(=O)N2CCCCCC2)cc1,-1,20,3,-4,1,-2
C/C(=N\Nc1ccc(Cl)c(C(=O)O)c1)c1ccc2c(c1)OCO2,15,-36,-10,-2,9,-3
CN1CCN(C(=O)c2ccc(S(=O)(=O)N(C)c3ccccc3)cc2)CC1,·,-10,-1,-17,·,·
COc1cccc(/C=N/N2CCN(c3ccncc3S(=O)(=O)N3CCCCC3)CC2)c1,18,11,-7,2,-2,1
Cc1nn(CC(=O)OCC(=O)c2ccc(OC(F)F)cc2)c(C)c1[N+](=O)[O-],·,-2,3,8,·,·
COc1ccc(Oc2ccc(/C=C/C(=O)c3ccc(O)cc3)cc2[N+](=O)[O-])cc1,2,77*,69*,-7,2,-2
CC(=O)Oc1ccc(-c2nc(-c3cccnc3)no2)cc1,24,·,10,20,-4,79*
O=C(Nc1ccc(O)cc1)c1ccc(NC(=O)c2cccs2)cc1,·,-53,-18,66*,-3,8
O=C(Nc1ccc2nc3ccccc3nc2c1)c1ccccc1,11,-45,2,57*,0,-14
SMILES,PPC-1+TRAIL kill,TROY NFkB inh,TWEAK-Fn14 inh,C8 TRAIL sens,HSP90 inh,Platelet DG rel
O=C(Nc1cccc2c1CCCC2)c1cc(C2CCCCN2C(=O)c2cccs2)on1 (stereo not drawn),·,8,6,13,·,·
CCCn1c(=O)c2c(nc3n2CCCN3CCc2ccccc2)n(C)c1=O,·,5,20,8,0,·
Cc1ccccc1Cn1ccc(NC(=O)c2nn(C)cc2[N+](=O)[O-])n1,14,78*,87*,12,4,5
FC(F)(F)C1=Nc2cccc3cccc(c23)N1,·,-7,12,51*,·,·
CCCCNC(=O)c1ccccc1NC(=O)CCC,8,17,12,-4,4,8
CCOC(=O)c1c(N2CCCCC2)c2ccccc2[nH]c1=O,6,18,32,-14,3,70*
Cc1cccc(OCC(=O)OCC(=O)N2CCN(C(=O)c3ccco3)CC2)c1C,·,1,8,-11,-5,1
CC(C)(C)c1ccc(CC(=O)N2CCC2(C)C(=O)NCc2cccs2)cc1 (stereo not drawn),·,-4,-11,-5,·,·
O=C1C(C=NCc2cccnc2)=C(O)c2ccccc21,-7,52*,27,24,2,5
Cc1nn(-c2ccccc2)c2sc(C(=O)O)cc12,4,-10,-2,-7,3,-1
COc1ccc(-c2nnc(-c3cc4ccccc4oc3=O)o2)cc1,16,-13,-30,-4,-3,1
COC(=O)COc1cccc(NC(=O)C(c2ccccc2)c2ccccc2)c1,·,1,-4,-7,-3,1
CNC(=O)OCc1nc(SSC(C)(C)C)n(C)c1COC(=O)NC,·,-8,89*,50,·,·
O=C(CNC(=O)c1ccco1)OCC(=O)c1ccc([N+](=O)[O-])cc1,·,4,3,2,0,-4
Cc1ccc(C(C[N+](=O)[O-])Sc2ccc(N)cc2)cc1 (stereo not drawn),20,-36,-15,4,11,6
Cc1ccc2c(c1)N(CC(=O)NCC1CCCO1)C(=O)C(C(C)C)O2 (stereo not drawn),·,-11,4,1,-5,-4
COC(=O)c1sc(NC(=O)c2c(C)noc2C)nc1C,·,-1,-23,8,4,53*
COc1ccc(C2CC(=O)c3sc(NC(C)=O)nc3C2)cc1 (stereo not drawn),-1,62*,72*,9,2,0
OC(CNCCC1C=Nc2ccccc21)Cn1c2ccc(Cl)cc2c2cc(Cl)ccc21 (stereo not drawn),40,49,74*,13,-1,0
O=C(Cc1cccc(NC(=O)C2CCN(C(=O)C3CCCCC3)CC2)c1)Nc1cccc(C(=O)N2CCCC2)c1,·,1,-12,-6,·,·
CCOC(=O)/C=C/C(=O)Nc1ccc(S(=O)(=O)Nc2cc(OC)nc(OC)n2)cc1,·,18,0,-10,·,·
Cc1cc(NCc2ccccc2)n2ncc(-c3ccccc3)c2n1,·,14,17,26,2,-1
Cc1cc(C)c2c(N)c(C(=O)Nc3ccccc3F)sc2n1,·,-35,-19,5,-4,2
COc1cc2c(cc1OC)C(c1cc(Br)ccc1F)N(C(=O)CCl)CC2 (stereo not drawn),·,-13,29,95*,9,-5
C[n+]1c(/C=C/c2ccc(O)cc2)ccc2ccccc21,·,-2,-1,4,5,6

# Screening data (PubChem BioAssay)
